High-throughput results: PubChem, National Center for Advancing Translational Sciences (NCATS)
BAZ2B block: blocks human BAZ2B; Q9UIF8; AlphaScreen BAZ2B-H3K14Ac peptide displacement; Potency, µM (highest dose often 114 µM), for inactives: at the highest dose activity change, negative = inhibition, usual class: inhibitors; actives 4.4% (n = 360,000); also: % is scaled to controls: 0 for no effect and ±100 for the full control effect; nearly all actives have a fitted effect of over 60% in size
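Multi-concentration screen (max 110 uM) measuring displacement of acetylated histone H3 peptide from BAZ2B by AlphaScreen, using 50 nM protein, 50 nM peptide and 10 ug/mL streptavidin donor plus Ni-chelate acceptor beads.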
JMJD2A Tudor: inhibitors of human JMJD2A Tudor domain | O75164 | AlphaScreen JMJD2A-Tudor / H3K4me3 peptide binding | Potency, µM (series often up to 114 µM), inactives show at the highest dose activity change, negative = inhibition, most hits filed as inhibitors | actives 4.4% (n = 390,000); also: % is scaled to controls: 0 for no effect and ±100 for the full control effect; nearly all actives have a fitted effect of over 50% in size
L3MBTL1 inh: inhibitors of human L3MBTL1. AID 485360. actives 0.66% (n = 230,000). AlphaScreen L3MBTL1–H3K9me1 peptide binding. Q9Y468. Potency, µM (titrated, usually from 57.1 µM), for the others: at the top dose activity, negative = inhibition, usual class: inhibitors; also: % is scaled to controls: 0 for no effect and ±100 for the full control effect; nearly all actives have a fitted effect of over 60% in size
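Displacement of a biotinylated histone H3(1-15) peptide monomethylated at Lys9 (75 nM) from L3MBTL1 (50 nM) was measured by AlphaScreen after a 30 min room-temperature compound incubation; cefsulodin titration served as intraplate control.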
G9a inh: blocks human histone lysine methyltransferase G9a. Q96KQ7. G9a H3K9 monomethylation, AlphaScreen, 2 h. Potency, µM (doses to about 102 µM), without a hit: at the top dose activity, negative = inhibition, actives largely listed as inhibitors. actives 8.8% (n = 350,000). AID 504332; also: % is scaled to controls: 0 for no effect and ±100 for the full control effect; nearly all actives have a fitted effect of over 75% in size
Target sequence (Q96KQ7 913-1193 limits assumed): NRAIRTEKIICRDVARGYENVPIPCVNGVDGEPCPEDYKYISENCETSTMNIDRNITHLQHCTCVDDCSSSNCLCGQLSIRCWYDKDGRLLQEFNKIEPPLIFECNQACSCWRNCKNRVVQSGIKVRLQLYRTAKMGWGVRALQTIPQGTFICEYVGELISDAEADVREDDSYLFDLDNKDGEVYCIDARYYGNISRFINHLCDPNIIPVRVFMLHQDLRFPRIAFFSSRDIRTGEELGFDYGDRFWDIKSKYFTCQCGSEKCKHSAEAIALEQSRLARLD
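Chemiluminescent proximity detection of H3K9 monomethylation, read after 10 min bead incubation in the dark. Reaction: 20 nM G9a, 500 nM biotin-H3K9 peptide, 20 uM SAM cofactor, 2 h, room temperature, following 15 min enzyme-compound preincubation.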
Sfp PPTase inh: Sfp phosphopantetheinyl transferase inhibition; Q9F4F7; Biochemical Sfp PPTase activity, qHTS; Potency, µM, without a hit: largest response in the series, negative = inhibition, most hits filed as inhibitors; actives 3.5% (n = 310,000); AID 1490;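 also: the enzyme is Sfp with the accession as filed and its product quenches rhodamine fluorescence; 0% = enzyme reaction without inhibitor and -100% = no enzyme wells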
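With Hepes-Na pH 7.6 buffer containing 10 mM MgCl2, Sfp (15 nM) modified BHQ-2-YbbR (12.5 uM) using rhodamine-CoA (5 uM). Two reads 30 minutes apart at 525/598 nm yielded each well's rate.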
HP1b chromo inh: blocks HP1-beta chromodomain binding to methylated histone tails; AlphaScreen HP1-beta / biotin-H3K9me3 peptide binding; Potency, µM (doses to about 114 µM), for the others: at the highest dose activity change, negative = inhibition, actives largely listed as inhibitors; actives 0.56% (n = 390,000); AID 540317; also: nearly all actives have a fitted effect of over 70% in size
Target sequence (P83916 whole entry, looked up): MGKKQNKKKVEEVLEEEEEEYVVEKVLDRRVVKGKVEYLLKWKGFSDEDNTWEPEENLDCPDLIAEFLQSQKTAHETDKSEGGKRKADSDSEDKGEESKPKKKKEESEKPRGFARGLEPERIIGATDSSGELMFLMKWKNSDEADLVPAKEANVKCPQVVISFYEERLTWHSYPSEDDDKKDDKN
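AlphaScreen: HP1-beta (50 nM) preformed 30 min with biotin-H3(1-18)K9me3 peptide (50 nM) in PBS pH 7.4, 0.01% Tween-20. Compound added for 30 min at RT, then streptavidin donor/nickel chelate acceptor beads (10 ug/mL) for 30 min.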
* marks the source's active call; other numbers are inactive results; ? = inconclusive; · = no result given; ! = not active in a repeat; [ ] = remark or other dose. An excerpt weighted towards active compounds, which were near 12% of everything screened. Calls follow the shape of the dose curve; as a rule, active = well fitted curve in the direction sought with a large enough effect; inconclusive = small, poorly fitted or top-dose-only effect, or another doubt; inactive = no such curve, though single readings can be large; an effect the other way counts as inactive or inconclusive. Potency is read from the fitted curve at half-maximal effect.

SMILES	BAZ2B block	JMJD2A Tudor	L3MBTL1 inh	G9a inh	Sfp PPTase inh	HP1b chromo inh
CC(C)(C)c1ccc(NC(=O)c2ccsc2)cc1	0%	11%	15%	24%	79µM*	35%
O=C(CCS(=O)(=O)c1ccc(Br)cc1)N1CCN(c2ccccc2)CC1	?	-30%	·	?	-6%	-23%
COCCNC(=O)c1ccc(CS(=O)(=O)c2ccccc2OC)o1	5%	-6%	·	?	-12%	30%
O=C(/C=C/c1ccc(-c2ccc(F)cc2)o1)N1CCCC1	-14%	-28%	·	45µM*	-13%	10%
COc1ccc(S(=O)(=O)CCC(=O)Nc2cc(C)ccc2OC)cc1	-1%	-13%	·	28µM*	50µM*	33%
CN(C(=O)/C=C/c1ccc([N+](=O)[O-])s1)c1ccccc1	40µM*	?	-25%	45µM*	-4%	-14%
CCC(C)C(N)C(=O)O (stereo not given)	·	·	·	4%[12.7 µM]	14%	·
COc1ccc(-c2nc(CS(=O)CC(=O)NCc3ccccc3Cl)c(C)o2)cc1OC (stereo not given)	-22%	-7%	·	-30%[59 µM]	·	23%
NC(=O)c1c(NC(=O)c2nc(SCc3ccccc3F)ncc2Cl)sc2c1CCCC2	?	-1%	·	?	·	37%
NC(=O)CC(NC(=O)c1cccc(Br)c1)c1ccc(N2CCCCCC2)c([N+](=O)[O-])c1 (stereo not given)	?	?	-27%	·	-5%	-9%
N#Cc1c(NC(=O)COC(=O)c2nccnc2N)sc2c1CCCC2	79µM*	25µM*	-16%	45µM*	·	0%
CNCCC(Oc1ccccc1C)c1ccccc1 (stereo not given)	·	·	·	21µM*!	6%	·
Cc1cc(NC(=O)CSc2ncc(C(=O)O)n2-c2ccc(F)cc2)no1	·	1%	4%	·	·	37%
S=c1[nH]nc2ccccn12	·	6.3µM*	·	·	·	?
Cc1cccc(Cn2c(=O)oc3ccc(C)cc32)c1	45%	57%	·	130%	-2%	71%
CCCCCCCCOc1c(OC)cc(/C=C/C(=O)N2CCN(c3ccc(C)c(C)c3)CC2)cc1OC	·	·	·	·	-5%	·
Cc1ccc(CNC(=O)c2cn(C3CCCCC3)c(=O)c3c2c2ccccc2n3C)o1	-32%	-34%	·	50µM*	18µM*	-2%
CC(=O)Nc1ccc(S(=O)(=O)NCc2cc(=O)n(C)c(=O)n2C)cc1	-18%[57.1 µM]	0%	·	-10%	19%	59%
CCn1c(SCC(=O)NC(C)(C)C)nnc1-c1ccccn1	?	-1%	·	56µM*	17%	29%
CC(=O)/C(N=Nc1cc2c(cc1[N+](=O)[O-])OCCO2)=C(\C)O	-10%	18µM*	-5%	-13%	9%	-11%
O=S(=O)(N/N=C/c1ccccc1F)c1ccccc1	-1%	?	·	?	14%	-10%
Cc1nnc(SCC(=O)NC2CC2)s1	-5%	-17%	·	3%	9%	18%
O=C(O)C1C2OC3C(OC(=O)C31)C2Br (stereo not given)	·	6%	·	·	·	8%[57 µM]
CCOC(=O)c1[nH]c(C)c(CCC(=O)Nc2ccc(N(CC)CC)cc2C)c1C	-18%	-28%	·	14µM*	·	1%[57 µM]
COc1ccc(C(=O)n2nc(-c3ccccc3)nc2N)cc1OC	-37%	-12%	-2%	-50%[59 µM]	79µM*	15%
